# Only some compounds are listed: those with a hit (about 4.7% of all), similar ones and a draw of the others.
# proKLK7 act = proKLK7 (human) activation, primary screen; purified proKLK7, EDANS-DABCYL substrate fluorescence; 100% is mature enzyme control, 0% vehicle; AID 652039; activation, % at 7 µM; P49862; actives 0.9% (n = 370,000);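 active = activation above the mean of all tested compounds plus 3 SD, computed per campaign excluding outliers beyond control limits, cut at about 13% in these data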
# rCAG binder = binds r(CAG) RNA repeats; r(CAG) RNA repeat, TO-PRO-1 dye displacement fluorescence; inhibition, % at 3 µM; actives 1.3% (n = 370,000); AID 651821;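 active = inhibition above the plate cutoff, the mean of all test compounds on that plate plus 3 SD, cut at about 35% in these data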;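 note: 0% = DMSO alone and 100% = 100 µM mitoxantrone as full dye displacement; higher means more dye released from RNA so lower well fluorescence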
# ADAM10 inh = ADAM10 inhibition, QFRET primary screen; O14672; actives 0.62% (n = 370,000); AID 720582; inhibition, % at 7 µM; recombinant ADAM10, EDANS/DABCYL FRET peptide cleavage, 3 h;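 active = inhibition above a per-campaign cutoff equal to the mean of compounds falling between control-based bounds plus 3 SD, cut at about 20% in these data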;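 note: 0% = DMSO wells while the 100% control is not disclosed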
# ADAM17 inh = inhibits human ADAM17; recombinant ADAM17, EDANS/DABCYL FRET peptide cleavage; inhibition, % at 6.95 µM; actives 0.83% (n = 370,000); AID 720648;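 active = inhibition above the mean of compounds lying between control limits plus 3 SD, set per campaign, cut at about 8.5% in these data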;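 note: 0% = DMSO-only wells as the low control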
# Target sequence (P78536 215-824 limits assumed): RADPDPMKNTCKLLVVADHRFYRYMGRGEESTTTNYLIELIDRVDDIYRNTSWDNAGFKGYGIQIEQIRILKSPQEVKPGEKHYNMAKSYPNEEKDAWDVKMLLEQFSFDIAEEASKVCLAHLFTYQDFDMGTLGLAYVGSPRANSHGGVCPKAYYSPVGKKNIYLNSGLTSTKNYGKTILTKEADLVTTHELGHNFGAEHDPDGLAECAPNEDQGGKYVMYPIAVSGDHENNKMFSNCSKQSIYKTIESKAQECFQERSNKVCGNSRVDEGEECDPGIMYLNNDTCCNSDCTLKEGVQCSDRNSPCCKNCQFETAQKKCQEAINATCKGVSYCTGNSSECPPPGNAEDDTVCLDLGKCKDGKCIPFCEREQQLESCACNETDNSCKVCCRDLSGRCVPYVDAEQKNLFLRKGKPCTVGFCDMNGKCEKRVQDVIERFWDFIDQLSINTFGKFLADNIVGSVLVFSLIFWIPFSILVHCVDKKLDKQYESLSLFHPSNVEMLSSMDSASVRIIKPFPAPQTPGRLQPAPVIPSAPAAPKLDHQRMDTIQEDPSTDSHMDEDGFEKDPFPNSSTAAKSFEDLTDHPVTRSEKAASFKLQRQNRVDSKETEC
# MPTP inh = inhibitors of mitochondrial permeability transition pore | isolated mouse mitochondria, Ca2+ swelling absorbance, 30 min | inhibition, % at 10 µM | actives 1.4% (n = 360,000);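 active = inhibition of 50% or more, scaled per plate between neutral and stimulator controls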;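 note: 0% = DMSO wells given calcium and 100% = 1 mM EGTA wells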
# DSG3 Ab inh = inhibitors of pemphigus antibody binding to human desmoglein-3 | actives 0.48% (n = 310,000) | DSG3-coupled beads, scFv-anti-DSG3-GFP binding, flow cytometry; hits give low values | binding (percent of control), % at 10 µM | P32926;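 active = binding more than 3 SD below its plate's average and above zero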;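 note: hits lower antibody fragment binding to DSG3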
# KLK7 act conf = confirmation of human kallikrein-7 zymogen activators | purified proKLK7, EDANS-DABCYL substrate fluorescence; scaled: vehicle 0, mature enzyme 100 | shares compounds with proKLK7 act | activation, % at 7 µM | actives 68% (n = 3,200);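 active = activation, as change over the incubation, above the mean of all tested compounds plus 3 SD, cut at about 13% in these data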
# EDANS interfere = counter-screen for kallikrein-7 activators: EDANS-DABCYL optical interference; shares compounds with proKLK7 act; EDANS-DABCYL substrate fluorescence interference, no enzyme, 4 h; solvent 0%, active enzyme control 100%; activation, % at 7 µM; actives 80% (n = 3,200); AID 686952;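 active = activation above the all-compound mean plus 3 SD, ignoring values outside control-based bounds, cut at about 4.8% in these data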;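 note: value is the 4 h activation minus the activation read at time zero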
# K7 EDANS ctr = counter-screen for kallikrein-7 activators: EDANS-DABCYL interference, dose response. shares compounds with proKLK7 act. actives 20% (n = 250). EC50, µM. AID 720493. EDANS-DABCYL peptide fluorescence interference, no enzyme;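 active = compounds that raise the fluorescence signal in this interference counterscreen, with EC50 at or below 10 µM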;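 note: intact quenched peptide substrate alone read at 355 nm excitation and 520 nm emission; signal is fluorescence gain from T0 to T4 after four hours at room temperature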
# Numbers without * were called inactive; i = inactive; ? = inconclusive; . = no result given.
SMILES,proKLK7 act,rCAG binder,ADAM10 inh,ADAM17 inh,MPTP inh,DSG3 Ab inh,KLK7 act conf,EDANS interfere,others
O=S(=O)(Nc1cccc(S(=O)(=O)N2CCCCCC2)c1)c1ccccc1,0,16,-3,-5,0,102,.,.,
Cn1c(C(=O)NCCN2CCOCC2)cc2c(=O)n3ccccc3nc21,60*,-1,i,i,0,107,67*,74*,
CC(NC(=S)NC(=O)c1cccs1)c1ccccc1 (centres undefined),0,3,7,1,1,97,.,.,
CCOc1ccc2nc3sc(C(=O)N4CCOCC4)c(N)c3cc2c1,13*,7,-312,-106,0,112,8,6.6*,
CS(=O)(=O)c1cccc(C(=O)Nc2ccc(-c3nc4ccccc4[nH]3)cc2)c1,84*,10,-205,-98,-2,?,55*,63*,
C(=C\c1ccccc1)/CN1CCN(C(c2ccnc3ccccc23)c2nnnn2-c2ccc3c(c2)OCCO3)CC1 (centres undefined),0,9,-6,-3,2,.,.,.,
CCc1ccc(NC(=S)Nc2cc(C(=O)O)ccc2N2CC3CC(C2)c2cccc(=O)n2C3)cc1 (centres undefined),-1,5,-2,-4,0,100,.,.,
CCN(CC)Cc1c(O)c(Cl)cc2c(C)cc(=O)oc12,53*,6,i,i,0,99,73*,66*,
O=C(O)c1ccc(-n2cc(C(=O)c3ccccc3O)cn2)cc1,0,6,-8,-2,0,94,.,.,
CCN(CC)C(=O)[C@H]1C[C@H](CC(=O)NC(C)(C)C)C(=O)N2CCc3c([nH]c4cc(-c5ccco5)ccc34)[C@]12C,109*,4,i,-123,2,99,57*,65*,
COc1ccccc1Cc1c(C(C)(C)C)nc2c(C)cc(Br)cn12,1,9,-25,-12,.,.,.,.,
CC(C)[C@H](NC(=O)C1CC1)C(=O)N1CCC[C@H]1C(=O)NCCc1ccccc1Cl,0,3,-4,1,.,.,.,.,
CC(=O)c1ccc(N2C(=NC(=O)C3CCCCC3)SC3CS(=O)(=O)CC32)cc1 (centres undefined),0,3,10,1,-3,?,.,.,
NS(=O)(=O)c1ccc(CNC(=O)Cc2ccc(S(=O)(=O)N3CCOCC3)s2)cc1,0,7,0,-7,-2,95,.,.,
CCOc1cc(/C=N/NC(=O)C(=O)N/N=C/c2ccc(O)c(OCC)c2)ccc1O,16*,-4,-3,-6,0,98,-21,-8,
c1ccc(C2Nc3ccccc3-c3nc4ccccc4n32)cc1 (centres undefined),66*,1,i,i,3,.,3,5.4*,
COc1ccc(OC)c(NC(=O)c2nnn(CC(=O)Nc3ccc4c(c3)OCO4)c2N)c1,.,.,.,.,1,94,.,.,
Cc1ccc(Cn2cc(CN(C)S(=O)(=O)c3ccccc3Br)nn2)cc1,1,2,2,-1,.,.,.,.,
C=CCNc1sc(C(=O)c2ccc(C)cc2)c(N)c1C#N,186*,-3,2,-1,-4,118,22*,15*,K7 EDANS ctr=>70
CC(COc1cccc(C(F)(F)F)c1)CN1CCC(C(O)(c2ccccc2)c2ccccc2)CC1 (centres undefined),1,2,8,5,.,.,.,.,
COC(=O)[C@]12C[C@H](CC(=O)NCCCN3CCCC3=O)C(=O)N(CCC3=CCCCC3)C1=C[C@H](C(C)(C)C)O[C@@H]2C,0,-1,4,-2,.,.,.,.,
C[C@@H]1NS(=O)(=O)c2c(F)cccc2O[C@@H]1c1ccccc1,-1,2,-15,-5,.,.,.,.,
COc1ccc2cc3cc(C(=O)NCc4cccnc4)oc3nc2c1,45*,4,i,i,-1,107,54*,53*,

# Source: PubChem BioAssay (several laboratories)
